Measured values: ChEMBL document CHEMBL3988442, “University of Dundee, Small-Polar-MMV Screening Library” (2021)
Hit rate of the full screen: of about 69,000 compounds, about 950 (1.4%) showed an effect of 50% or more. Only a selection was taken, and strong results are over-represented in it overall.

Test system: Mycobacterium tuberculosis
Experiment: Cornell M. t heat shock assay; note: in the data most compounds retested in dose-response had high values
Type: functional, organism-based
Design: dose or concentration left out as unconfirmed

Structure (SMILES) | Percent Effect [%]
Cc1cccc(CN2CCC3(CCN(c4ncccn4)CC3)C2=O)c1.O=C(O)C(F)(F)F | 21.29
O=C(O)C(F)(F)F.O=C(O)C(F)(F)F.c1cc(CO[C@@H]2CN(Cc3ccoc3)[C@@H]3CCCO[C@@H]32)ccn1 | 21.84
O=C(CCc1ccsc1)NCC1CCN(c2ccccc2)C1 (stereo unspecified) | 105.9
Cc1ccc(CN2CC[C@@H]3OCCN(S(C)(=O)=O)[C@H]3CC2)s1.O=C(O)C(F)(F)F | 16.37
Cc1cc(CN2CCC(CNC(=O)c3cnc(C)nc3C)C2)[nH]n1 (stereo unspecified) | -10.7
Cn1cc(C(=O)N2CC[C@@H]3[C@@H]2CCN3Cc2cccnc2)cn1.O=C(O)C(F)(F)F.O=C(O)C(F)(F)F | -1.797
Cl.O=C(NC1CCCC1)c1ccc(C2CCCNC2)nc1 (stereo unspecified) | -7.361
O=C(O)C(F)(F)F.O=C(O)C(F)(F)F.c1cc(CN2CCc3ncc(CN4CCCCC4)n3CC2)cs1 | -20.06
CC(C)CN1CCC(N2CCC(C(=O)N(C)C)CC2)CC1.O=C(O)C(F)(F)F.O=C(O)C(F)(F)F | 9.102
O=C(c1nn(-c2ccccc2F)cc1O)N1CCCCC1 | 22.71
COCC1Cn2nnc(-c3cnn(C)c3)c2CN1Cc1cccs1.O=C(O)C(F)(F)F (stereo unspecified) | 17.22
CN(C)CCN1CCO[C@@H]2CN(C(=O)c3cccs3)CC[C@@H]2C1.O=C(O)C(F)(F)F.O=C(O)C(F)(F)F | -0.5819
CN(C)CCn1c2c(ccc1=O)CCN(Cc1cnn(C)c1)CC2.O=C(O)C(F)(F)F.O=C(O)C(F)(F)F | 10.2
CCc1c(C)sc2ncnc(N3CC[C@@H](N4CCOCC4)[C@H](O)C3)c12 | 11.35
O=C(O)C(F)(F)F.c1ccc(N2CCCC3(CCN(Cc4cccs4)C3)C2)nc1 (stereo unspecified) | -4.42
O=C1CCNc2ncc(-c3ccc(Cl)cc3)cc2CN1C1CC1 | 53.07
COc1ccc(CNC(=O)C2=NN(c3ccc(C)cc3)C(=O)CN2)cc1 | 24.03
CSCC(=O)Nc1ncn(Cc2cccc(Br)c2)n1 | -31.04
Cc1ccc(C2(CN3CCN(Cc4cnc(C)n4C)CC3)CC2)cc1.Cl | -8.472
Cc1oncc1C(=O)N[C@@H]1CN(C2CCC2)C[C@@H]2CCCO[C@@H]21.O=C(O)C(F)(F)F | 25.58
CCn1c(CN(C)Cc2csc(C)n2)nc2cc(F)ccc21 | 69.38
COc1ccc(CN2Cc3nnn(C)c3C(COCCN(C)C)C2)cc1.O=C(O)C(F)(F)F.O=C(O)C(F)(F)F (stereo unspecified) | -24.51
O=C(c1cc(COc2ccc3c(c2)OCO3)[nH]n1)N1CCOCC1 | 27.44

Structure (SMILES) | Percent Effect [%]
O=C(C1NCCc2[nH]cnc21)N1CCC2(CC1)CNc1ccccc12 (stereo unspecified) | 80.65
COc1ccc2[nH]cc(C(=O)CNc3nccs3)c2c1.I | 0.8623
CN(C)CCNC(=O)c1cc(-c2cnc(N3CCCC3)nc2)cn1C.O=C(O)C(F)(F)F | -14.58
Cc1ccc(N2CCC(c3[nH]ncc3Cc3ccccc3)CC2)nn1 | 102.6
Cc1ccc(-c2nc(CN3CCOC(Cn4cccn4)C3)no2)cc1 (stereo unspecified) | 60.58
Cc1c(NCc2ccccc2C#N)cccc1S(=O)(=O)NC1CC1 | 92.24
Cc1cc2c(=O)n3c(nc2s1)CCN(Cc1c[nH]cn1)CC3.Cl | -21.28
Cl.O=C(NCc1ccc(Cl)cc1)N1CCN(CC(O)C2CC2)CC1 (stereo unspecified) | 7.084
O=C(O)C(F)(F)F.O=C1NCC[C@]12CN(CC1CCOCC1)C[C@H]2c1ccccc1 | -6.347
COCCN1CCC(C)(c2cc(O)[nH]n2)CC1 | -2.336
CCOCc1cnc2n1CCN(C(=O)c1ccccc1)C2C (stereo unspecified) | 53.26
CC(Cn1cccn1)NCc1csc(-c2ccccc2)n1 (stereo unspecified) | 29.32
O=C(NCc1ccco1)c1cc(N2CC[C@@H](O)C2)ccn1 | 1.104
Cc1ccc(CNC(c2cccc(F)c2)c2nccn2C)o1.Cl (stereo unspecified) | 79.6
Cc1occc1C(=O)NCC(=O)NCCOc1cccc(Cl)c1 | 34.75
Cc1ncc(CNCCO)c2cc(C(=O)c3ccc(Br)cc3)oc12.Cl | 80.79
CS(=O)(=O)N1CCN(c2cc(N3CCCC3CO)ncn2)CC1 (stereo unspecified) | -0.07305
Cc1ccc(NCc2ccc(C#N)cc2)c(CN(C)C)c1 | -24.71
O=C(NCCc1ccccn1)[C@@]12CCO[C@@H]1CCN(c1ncccn1)C2 | -5.799
Cc1ccc2c(c1)SCC(=O)N2CC(=O)N1CCCC1c1nccs1 (stereo unspecified) | 34.79
Cn1cc(CN2CCC[C@]3(C[C@@H](Oc4ccccn4)CO3)C2)cn1.O=C(O)C(F)(F)F.O=C(O)C(F)(F)F | 27.52
Cc1noc(C)c1CN1CC[C@H]2[C@@H]1CCC(=O)N2CC1CCOCC1.O=C(O)C(F)(F)F | 19.97
CN(CCc1ccccn1)S(=O)(=O)N1CCCC1c1ccco1 (stereo unspecified) | 16.77
